The source made the active and inactive calls.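 The calls were made as follows, unless noted: active = inhibition of the reporter signal at or above 50%; inactive = inhibition below 50%.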
Columns and labels:
[1] = inhibitors of TNFa-induced NFkB p65 translocation, primary screen, imaging, HUVEC, MLSMR starter and 10KST1 sets (AID 438;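 active = inhibition above 20% together with a positive visual image hit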;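 also: compound added about 3h40 before a 20 min TNFalpha stimulation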;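 as to inhibition: signal is the nuclear over cytoplasmic p65 intensity ratio per well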); details: HUVEC TNFa-induced p65 nuclear translocation; cell count: measured here: nuclei count (cytotoxicity indicator), at 2.08 µM; inhibition: at 2 µM, stronger effect = higher value, 0% TNFa-plus-vehicle, 100% no-TNFa wells
[2] = inhibitors of mutant huntingtin aggregation, primary screen, imaging, exon1htt(103Q)mCFP cells, high-content imaging (AID 483;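 active = visual image review flags a hit and inhibition of aggregation exceeds 20%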;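 also: compound exposure lasted 3 days before fixation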;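 as to nuclei count: percent of the per-plate median nuclei count of sample wells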); details: exon1htt(103Q)mCFP cell line, aggregate imaging, at 2 µM; inhibition of aggregation: stronger effect = higher value; nuclei count: measured here: cell count, toxicity
[3] = inhibitors of E-selectin induction by TNFa, primary screen, imaging, HUVEC, immunofluorescence, MLSMR starter and 10KST1 sets (AID 487;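 active = visually confirmed hit in the image check and inhibition above 20%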;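 as to inhibition: signal is fraction of cell area covered by stained E-selectin grains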;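 as to nuclei count: 100% = median nuclei count of all wells on the same plate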); details: HUVEC TNFalpha-induced E-selectin immunofluorescence imaging, at 2 µM; inhibition: stronger effect = higher value; nuclei count: measured here: cell number, toxicity
[4] = biological target: Voltage-gated potassium channel subunit beta-2 (Rattus norvegicus) (UniProt P62483); assay: KvBeta enzyme negative modulators, primary screen, biochemical, NADPH fluorescence (AID 622;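 active = fluorescence slope higher than the sample average by over 3 SD, cut at about -0.22 in these data, passing the limit was not always enough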;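 also: slope of raw intensity against log time taken from 70 to 1610 s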); details: recombinant KvBeta, 4-cyanobenzaldehyde reduction, at 10 µM, stronger effect = higher value
[5] = biological target: Voltage-gated potassium channel subunit beta-2 (Rattus norvegicus) (UniProt P62483); assay: KvBeta positive modulators, primary screen, biochemical, NADPH fluorescence (AID 623;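 active = NADPH fluorescence slope more negative than the mean of all samples by about 3 SD, 99.7% confidence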;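 also: fluorescence intensity change per second fitted from 20 to 320 s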); details: Recombinant KvBeta, NADPH fluorescence decrease slope, 10 min; at 10 µM; stronger effect = lower value
[6] = biological target: Alpha-2C adrenergic receptor (Homo sapiens) (UniProt P18825); assay: modulators of alpha2C/GIRK thallium flux, primary screen, cell-based, HEK293 alpha2C/GIRK1/2 (AID 624;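 active = fluorescence slope after compound addition differing from the mean of all screened samples at 99.7% confidence, in either direction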;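 also: slope of fluorescence ratio to pre-addition baseline per second over 15 to 24 s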); details: thallium flux BTC fluorescence, at 10 µM, actives lie on both sides
[7] = inhibitors of Sendai virus-induced IRF3 signaling, primary screen, TLR/RLR signaling modifier project, cell-based, Sendai virus stimulus, luciferase, 10K MLSCN set (AID 602276;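 active = inhibition at or above 50% at 10 µM; inactive = inhibition below 50%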;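 also: firefly luciferase from ISG56 promoter only with Renilla not read in this screen; 0% = Sendai virus plus DMSO and 100% = medium plus DMSO without virus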); details: HEK293 RL24 IRF3 luciferase reporter, at 10 µM, stronger effect = higher value
[8] = inhibitors of poly I:C-induced TLR3 signaling, primary screen, cell-based, poly I:C stimulus, luciferase, 10K MLSCN set (AID 602277); details: HEK293-TLR3 RL24 IRF3 luciferase reporter, at 10 µM, stronger effect = higher value

Voltage-gated potassium channel subunit beta-2 (Rattus norvegicus), sequence (P62483 whole entry, looked up): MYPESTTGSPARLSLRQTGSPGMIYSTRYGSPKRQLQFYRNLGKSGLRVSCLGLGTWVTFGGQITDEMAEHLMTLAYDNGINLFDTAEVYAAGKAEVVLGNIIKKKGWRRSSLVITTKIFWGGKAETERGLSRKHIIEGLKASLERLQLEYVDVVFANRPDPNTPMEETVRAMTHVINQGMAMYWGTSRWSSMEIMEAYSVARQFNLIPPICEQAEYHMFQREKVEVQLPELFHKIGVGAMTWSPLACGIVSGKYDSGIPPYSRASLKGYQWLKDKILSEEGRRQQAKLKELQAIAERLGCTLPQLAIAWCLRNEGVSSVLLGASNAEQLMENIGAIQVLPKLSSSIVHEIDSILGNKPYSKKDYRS
Alpha-2C adrenergic receptor (Homo sapiens), sequence (P18825 whole entry, looked up): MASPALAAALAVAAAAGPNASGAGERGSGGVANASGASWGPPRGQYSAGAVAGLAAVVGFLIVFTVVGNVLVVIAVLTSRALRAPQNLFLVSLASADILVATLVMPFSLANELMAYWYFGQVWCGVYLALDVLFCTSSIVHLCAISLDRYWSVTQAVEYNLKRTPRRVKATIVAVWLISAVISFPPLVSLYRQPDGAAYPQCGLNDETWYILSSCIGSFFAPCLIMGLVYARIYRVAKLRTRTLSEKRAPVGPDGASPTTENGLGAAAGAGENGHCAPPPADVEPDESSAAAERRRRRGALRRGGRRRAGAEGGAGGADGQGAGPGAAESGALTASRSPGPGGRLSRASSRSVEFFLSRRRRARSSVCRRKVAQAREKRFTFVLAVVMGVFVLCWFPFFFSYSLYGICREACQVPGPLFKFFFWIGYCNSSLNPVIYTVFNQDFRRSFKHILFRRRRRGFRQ

Row | Structure (SMILES) | cell count [1] | inhibition [1] | inhibition of aggregation [2] | nuclei count [2] | inhibition [3] | nuclei count [3] | fluorescence slope [4] | NADPH fluorescence slope [5] | slope [6] | inhibition [7] | inhibition [8]
1 | CC(C)Cc1nc2oc3c(N4CCN(CCO)CC4)ncnc3c2c2c1CCCC2 | 450 | -11.5% (inactive) | -9.1% (inactive) | 99.9% | 6.5% (inactive) | 119% | -0.475 (inactive) | 4e-05 (inactive) | 0.00359 (inactive) | -8.86% (inactive) | 31.2% (inactive)
2 | CCn1nc(C)c(NC(=O)c2cc(Br)ccc2Cl)c1C | 497 | -5.8% (inactive) | -21.4% (inactive) | 111% | -17.6% (inactive) | 115% | -0.445 (inactive) | -0.000104 (inactive) | 0.00617 (inactive) | 14.4% (inactive) | 25% (inactive)
3 | O=C(Cn1cc2c(n1)CCCCC2)N1CCc2ccccc2C1 | 670 | 12% (inactive) | 15.4% (inactive) | 88.6% | 27.7% (inactive) | 85.1% | -0.631 (inactive) | 1.4e-05 (inactive) | 0.0057 (inactive) | -16% (inactive) | -17.6% (inactive)
4 | NCc1cccc(-n2cccn2)c1 | 680 | -8.9% (inactive) | 1.2% (inactive) | 96.4% | -25.7% (inactive) | 115% | -0.622 (inactive) | 4.5e-06 (inactive) | 0.00555 (inactive) | -6.32% (inactive) | 6.04% (inactive)
5 | CN=C(Nc1ccc2c(c1)OCO2)SC1CC(=O)N(c2ccccc2)C1=O (centres undefined) | 699 | 11% (inactive) | 6.4% (inactive) | 95.4% | 7.9% (inactive) | 112% | -0.381 (inactive) | -3.2e-05 (inactive) | 0.00557 (inactive) | 10% (inactive) | 17.2% (inactive)
6 | S=C(c1ccc(-c2cc(Cl)ccc2Cl)o1)N1CCOCC1 | 365 | -10.4% (inactive) | -14% (inactive) | 111% | -53.8% (inactive) | 113% | -0.523 (inactive) | -6e-06 (inactive) | 0.00341 (inactive) | 21.6% (inactive) | 8.92% (inactive)
7 | CC(C)CCNC(=O)NC(=O)COc1ccccc1C#N | 381 | -23.5% (inactive) | 15.6% (inactive) | 102% | -71.3% (inactive) | 111% | -0.586 (inactive) | -8.5e-06 (inactive) | 0.00627 (inactive) | -47.7% (inactive) | -112% (inactive)
8 | COc1ccc(C(=O)N2CCN(C(=O)c3ccco3)CC2)cc1OC | 546 | -3.9% (inactive) | -2.2% (inactive) | 108% | -184% (inactive) | 199% | -0.401 (inactive) | -3.4e-05 (inactive) | 0.00558 (inactive) | 13.2% (inactive) | 13.7% (inactive)
9 | COc1ccc(OC)c(NC(=O)CCNS(=O)(=O)c2cccs2)c1 | 662 | 7.1% (inactive) | 5.1% (inactive) | 81.4% | -74.4% (inactive) | 91.1% | -0.533 (inactive) | 3.3e-05 (inactive) | 0.00666 (inactive) | 14.1% (inactive) | 24.2% (inactive)
10 | CCOC(=O)/C(C#N)=C(/C)c1ccc(OC)cc1 | 323 | -9.6% (inactive) | -28.9% (inactive) | 120% | -50.1% (inactive) | 120% | -0.515 (inactive) | -4.3e-06 (inactive) | 0.00405 (inactive) | 5.07% (inactive) | -13.7% (inactive)
11 | COc1cccc(Oc2cnc(N)nc2-c2ccc(OC)cc2O)c1 | 664 | -8.2% (inactive) | 5.1% (inactive) | 112% | -111% (inactive) | 87.8% | -0.427 (inactive) | -5.9e-05 (inactive) | 0.00372 (inactive) | 23.8% (inactive) | 38% (inactive)
12 | CCOc1ccc2[nH]c(=O)c(C(c3nnnn3CC3CCCO3)N3CCc4ccccc4C3)cc2c1 (centres undefined) | 702 | 12.9% (inactive) | 3.6% (inactive) | 69% | -1.8% (inactive) | 119% | -0.598 (inactive) | -8.5e-06 (inactive) | 0.00562 (inactive) | 20.7% (inactive) | 31.2% (inactive)
13 | O=C(Cn1cnc2c(cnn2-c2ccc(F)cc2)c1=O)N1CCCc2ccccc21 | 427 | 1.5% (inactive) | 2.1% (inactive) | 104% | -61.6% (inactive) | 110% | -0.628 (inactive) | -5.2e-05 (inactive) | 0.00385 (inactive) | 11.3% (inactive) | 6.11% (inactive)
14 | NC(=O)C1CCN(C(=S)c2cccs2)CC1 | 759 | 3.9% (inactive) | 12.1% (inactive) | 105% | -69.5% (inactive) | 107% | -0.49 (inactive) | -1.4e-06 (inactive) | 0.00525 (inactive) | 19.1% (inactive) | 30.8% (inactive)
